From PubChem BioAssay (NCI)
Several values for one entry are separate records, joined by “and”; a condition that tells them apart may be missing. Identical values can stand only once. About 83,000 compounds went through this panel and 20% of them were active in at least one assay; those are over-represented in the sample as a whole.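 Results are percent growth after 48 hours of single-concentration exposure. 100 means growth as in untreated cells, lower positive values show inhibition; negative values down to -100 show cell death.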 Values without a mark were called inactive. Activity calls are given as the source filed them. Rule for the calls: active = growth percent below 10; inactive = the rest.

What follows are compounds tested on MDA-MB-468 breast (assay: NCI-60 one-dose screen, 48 h (100 = growth as untreated, 0 = no growth, -100 = all killed)). Settings: 10 µM unless noted.

Row | SMILES | growth
1 | COc1ccc2cc1Oc1ccc(cc1)C[C@H]1c3c(cc4c(c3Oc3cc5c(cc3OC)CCN(C)[C@@H]5C2)OCO4)CCN1C | 7.08% (active)
2 | C#Cc1cccc(NC(=O)c2ccc(NC(=O)C=C)cc2)c1 | 14.6% [8.25 µM]
3 | COc1cc2c(-c3nc4cc(Cl)c(F)cc4s3)cc(=O)oc2c(C)c1OC | -58.7% (active)
4 | Cc1sc2c(c1C)c(=O)nc1c(-c3nc(-c4ccc(F)cc4)no3)n[nH]n12 | 110%
5 | O=C(/C=C/c1sc(Cl)nc1Cl)c1ccc(F)cc1 | 40.9%
6 | CCCCn1c(-c2cccc(OC)c2)nc2cc(OC)c(OC)cc2c1=O | 107%
7 | O=C(NCCCNS(=O)(=O)c1ccc(Cl)cc1)Nc1ccc(-n2cc(-c3ccncc3)c(-c3ccc(Cl)c(O)c3)n2)cc1 | 47.6%
8 | CC[n+]1c(C)ccc2cc(C)ccc21 | 58.1%
9 | CCCCCCCCN(CCCCCCCC)CCCCCCNc1cc(OC)cc2cccnc12 | 68.2%
10 | CCN1/C(=C/C=C/c2n(-c3ccccc3)c3ccc(-c4nc5ccccc5s4)cc3[n+]2CC)N(c2ccccc2)c2ccc(-c3nc4ccccc4s3)cc21 | 8.94% (active)
11 | CN(C)/N=C/c1ccccc1O | 97.8%
12 | Nc1cc2c3c(cccc3c1)C(=O)N(CCN1CCCC1)C2=O | 40.2%
13 | COc1ccc(C(=O)N2NC(=O)/C(=C/c3ccc(Br)cc3)N=C2c2ccccc2)cc1 | 91.8%
14 | COc1ccc(-c2ccc(C)n2-c2ccc(-c3nc4ccccc4s3)cc2)cc1 | 3.77% (active)
15 | Cc1ccc(C2C=C(c3ccc(Cl)cc3)N=C3SC=CN32)c(Br)c1 (stereo not given) | 69.7%
16 | COc1ccc2[nH]cc(-c3nc(N)nnc3-c3cn(C)c4ccc(Br)cc34)c2c1 | -31.3% (active)
17 | c1ccc(-c2ccc3c(c2)C2(CCNCC2)CN3)cc1 | 106%
18 | COc1cc(-c2noc(C[C@@H](NC(=O)OCc3ccccc3)C(C)C)n2)cc(OC)c1OC | 88.5%
19 | CCN(CC)CCCC(C)Nc1c(-c2ccccc2)cnc2cc(Cl)ccc12 (stereo not given) | 44.4%
20 | C#CCn1cnc2c(Nc3cccc(NC(=O)C=C)c3)ncnc21 | 78%

Row | SMILES | growth
21 | Cc1ccc(NC2CC(=O)N(c3c(C)cc(C)cc3C)C2=O)c(C)c1 (stereo not given) | 114%
22 | Clc1ccc(Nc2nnc(COc3ccccc3)c3ccccc23)cc1 | -16.9% (active)
23 | COc1ccc(-c2nn(-c3cccc(NC(=O)c4cccc(C(F)(F)F)c4)c3)cc2-c2ccncc2)cc1Cl | 31.4%
24 | CN(C)c1ccc2cc3c(cc2c1)Oc1ccccc1N3.[Cl][Zn][Cl] | -10.4% (active)
25 | COc1ccc(-c2nc3c(ncc4ccc(=O)[nH]c43)s2)cc1 | 62.9%
26 | CCCCCOC(=O)c1ccc(NC(=O)CNCC(C)C)cc1 | 102%
27 | O=C(O)c1cn(C2CC2)c2cc(N3CCN(C(=O)CSc4nc(NS(=O)(=O)c5ccccc5)cc(=O)[nH]4)CC3)c(F)cc2c1=O | 98.7%
28 | Oc1cc2ccccc2c(-c2c(O)c(O)cc3ccccc23)c1O | 26.6%
29 | CN(C)c1ccc(C(=C2C=CC(=[N+](C)C)C=C2)c2ccccc2Cl)cc1 | -57.8% (active) and -84.2% (active)
30 | COc1ccc(C(=O)/C=C/c2cc3ccccc3[nH]c2=O)cc1 | 17.6%
31 | CCOC(=O)c1sc(NC(=O)COc2cccc(/C=C3\Cc4ccc(Cl)cc4C3=O)c2)nc1C | 118%
32 | C/C(=N\N=C(/C)c1cccc([N+](=O)[O-])c1)c1cccc([N+](=O)[O-])c1 | 86.1%
33 | C#Cc1cccc(NC(=O)c2ccccc2NC(=O)CCl)c1 | 76.1% [8.25 µM]
34 | CCOC(=O)c1c(NC(=O)c2ccc(C(F)(F)F)cc2)sc2c3c(ccc12)OCN(C)C3 | -76.9% (active)
35 | COc1ccc(-c2cn(-c3cccc(C(=O)/C=C/c4cc(OC)c(OC)c(OC)c4)c3)c(=O)[nH]2)cc1OC | 98.1%
36 | Clc1ccc(Nc2ncnc3c2sc2ncccc23)cc1 | 23%
37 | O=[N+]([O-])c1cccc(-c2nc(-c3ccc(Cl)cc3Cl)cn2-c2ccccc2)c1 | 22.2%
38 | O=C1OC[C@H]2[C@H](c3ccc(O)c(O)c3)c3cc(O)c(O)cc3C[C@H]12 | 93.3%
39 | N=C(N)c1ccc(-c2ccc(-c3ccc(-c4cccs4)s3)s2)cc1F | 79.5%
40 | CC(=O)C1=C(O)C=C2Oc3c(C(=O)/C=C/c4c(Cl)cccc4Cl)c(O)c(C)c(O)c3[C@]2(C)C1=O | -39.7% (active)
